According to paper PMC7862700, “An all-to-all approach to the identification of sequence-specific readers for epigenetic DNA modifications on cytosine”:

Tests used:
Assay in all cases: DAPPL (digital affinity profiling via proximity ligation, sequencing); 10 mM Tris-HCl pH 7.5, 50 mM NaCl, 1 mM DTT, 4% glycerol, room temperature, 30 min; GST-TFs on glutathione beads, 16-mer random dsDNA library, 0.1% formaldehyde crosslink after washing; high values mean tight binding
Conditions in all cases: protein: recombinant; tags: N-terminal GST; dsDNA, one strand shown
ERF = target: T1, ERF (Homo sapiens, UniProt P50548 1-548)
T1 sequence: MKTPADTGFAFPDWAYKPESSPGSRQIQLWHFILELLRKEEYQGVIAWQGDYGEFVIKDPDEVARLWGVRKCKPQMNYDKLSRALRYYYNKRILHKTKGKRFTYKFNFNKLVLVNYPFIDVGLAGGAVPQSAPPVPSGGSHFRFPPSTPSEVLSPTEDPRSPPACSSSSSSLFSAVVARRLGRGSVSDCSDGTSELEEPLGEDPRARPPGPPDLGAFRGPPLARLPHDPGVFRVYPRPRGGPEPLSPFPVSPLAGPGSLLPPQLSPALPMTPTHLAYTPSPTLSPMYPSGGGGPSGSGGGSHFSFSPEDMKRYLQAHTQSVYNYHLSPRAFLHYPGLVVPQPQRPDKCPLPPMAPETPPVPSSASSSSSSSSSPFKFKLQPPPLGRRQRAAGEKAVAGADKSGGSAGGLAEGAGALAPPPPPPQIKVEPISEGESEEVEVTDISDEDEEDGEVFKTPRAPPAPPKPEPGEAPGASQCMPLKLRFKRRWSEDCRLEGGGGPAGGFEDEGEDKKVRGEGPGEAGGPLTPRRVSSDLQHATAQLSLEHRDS
How it was run: (§1)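 Human transcription factors fused to GST were expressed in yeast, captured on glutathione beads, given DNA barcodes and pooled with a GST-only negative control. Pools were incubated with 200 nmole of a 16-mer random double-stranded DNA library in Tris/NaCl/DTT/glycerol buffer at room temperature for 30 min. They were then washed, crosslinked with 0.1% formaldehyde, proximity-ligated (BsaI/T4 ligase, 1 h, 37 °C), PCR-amplified and sequenced on an Illumina NextSeq500. Binding signal is each 6-mer's read frequency for a factor divided by its frequency for the GST control.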

ETV3L = target: T2, ETV3L (Homo sapiens, UniProt Q6ZN32 1-361)
T2 sequence: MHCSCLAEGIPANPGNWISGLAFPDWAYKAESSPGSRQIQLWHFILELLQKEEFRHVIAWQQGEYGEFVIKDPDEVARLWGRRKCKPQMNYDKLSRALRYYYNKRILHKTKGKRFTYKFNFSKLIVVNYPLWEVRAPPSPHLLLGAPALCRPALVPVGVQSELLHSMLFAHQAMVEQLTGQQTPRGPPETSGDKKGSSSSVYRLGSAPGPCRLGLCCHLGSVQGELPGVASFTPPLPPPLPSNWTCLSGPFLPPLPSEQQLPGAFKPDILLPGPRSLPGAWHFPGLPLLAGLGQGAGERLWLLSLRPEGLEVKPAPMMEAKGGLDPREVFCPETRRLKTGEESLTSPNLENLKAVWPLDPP
How it was run: as §1

ETS2 = target: T3, ETS2 (Homo sapiens, UniProt P15036 1-469)
T3 sequence: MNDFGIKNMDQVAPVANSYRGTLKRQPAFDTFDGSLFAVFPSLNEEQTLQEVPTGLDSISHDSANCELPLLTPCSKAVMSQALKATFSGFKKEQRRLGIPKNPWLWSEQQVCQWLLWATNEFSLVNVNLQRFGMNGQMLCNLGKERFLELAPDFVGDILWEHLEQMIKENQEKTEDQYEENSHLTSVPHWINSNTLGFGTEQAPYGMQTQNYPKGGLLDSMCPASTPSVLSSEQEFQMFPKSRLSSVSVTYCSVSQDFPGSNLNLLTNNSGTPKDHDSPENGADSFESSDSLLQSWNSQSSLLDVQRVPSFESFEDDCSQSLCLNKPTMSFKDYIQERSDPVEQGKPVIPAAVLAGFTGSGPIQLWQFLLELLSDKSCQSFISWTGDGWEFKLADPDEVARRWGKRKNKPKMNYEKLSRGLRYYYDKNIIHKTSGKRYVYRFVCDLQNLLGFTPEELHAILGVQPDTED
How it was run: as §1

SPDEF = target: T4, SPDEF (Homo sapiens, UniProt O95238 1-335)
T4 sequence: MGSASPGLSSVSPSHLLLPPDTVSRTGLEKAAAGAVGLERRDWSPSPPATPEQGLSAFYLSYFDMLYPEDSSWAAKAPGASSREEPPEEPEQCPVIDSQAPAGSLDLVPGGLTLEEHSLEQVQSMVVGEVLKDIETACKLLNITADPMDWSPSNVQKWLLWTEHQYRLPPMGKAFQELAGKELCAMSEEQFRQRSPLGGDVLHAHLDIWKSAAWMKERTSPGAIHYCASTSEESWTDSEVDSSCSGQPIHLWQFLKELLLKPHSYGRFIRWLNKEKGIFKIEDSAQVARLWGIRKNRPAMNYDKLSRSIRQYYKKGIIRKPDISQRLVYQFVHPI
How it was run: as §1

ETV7 = target: T5, ETV7 (Homo sapiens, UniProt Q9Y603 1-341)
T5 sequence: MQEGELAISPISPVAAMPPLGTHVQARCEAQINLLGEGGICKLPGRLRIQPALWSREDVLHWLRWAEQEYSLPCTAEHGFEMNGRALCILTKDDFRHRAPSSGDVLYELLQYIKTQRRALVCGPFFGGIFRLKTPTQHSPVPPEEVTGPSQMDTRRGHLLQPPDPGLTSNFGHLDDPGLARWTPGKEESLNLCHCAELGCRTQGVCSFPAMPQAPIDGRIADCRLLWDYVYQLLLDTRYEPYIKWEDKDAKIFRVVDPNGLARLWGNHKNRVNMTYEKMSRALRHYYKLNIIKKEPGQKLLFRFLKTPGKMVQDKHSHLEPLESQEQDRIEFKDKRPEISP
How it was run: as §1

ELF5 = target: T6, ELF5 (Homo sapiens, UniProt Q9UKW6-2 1-255)
T6 sequence: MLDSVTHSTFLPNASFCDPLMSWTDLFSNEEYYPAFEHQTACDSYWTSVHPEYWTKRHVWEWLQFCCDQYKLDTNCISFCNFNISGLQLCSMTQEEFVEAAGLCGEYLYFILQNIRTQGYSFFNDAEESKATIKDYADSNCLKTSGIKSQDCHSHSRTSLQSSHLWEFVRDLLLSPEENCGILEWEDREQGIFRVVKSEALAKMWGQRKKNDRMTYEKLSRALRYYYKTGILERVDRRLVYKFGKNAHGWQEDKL
How it was run: as §1

ETV3 = target: T7, ETV3 (Homo sapiens, UniProt P41162-2 1-143)
T7 sequence: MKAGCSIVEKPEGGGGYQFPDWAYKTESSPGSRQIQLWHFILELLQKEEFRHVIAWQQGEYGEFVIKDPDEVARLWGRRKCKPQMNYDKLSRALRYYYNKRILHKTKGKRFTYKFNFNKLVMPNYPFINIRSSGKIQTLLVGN
How it was run: as §1

ETV6 = ETV6 (Homo sapiens, UniProt P41212 1-452)
How it was run: as §1

Sequence of ETV6 (P41212 whole entry): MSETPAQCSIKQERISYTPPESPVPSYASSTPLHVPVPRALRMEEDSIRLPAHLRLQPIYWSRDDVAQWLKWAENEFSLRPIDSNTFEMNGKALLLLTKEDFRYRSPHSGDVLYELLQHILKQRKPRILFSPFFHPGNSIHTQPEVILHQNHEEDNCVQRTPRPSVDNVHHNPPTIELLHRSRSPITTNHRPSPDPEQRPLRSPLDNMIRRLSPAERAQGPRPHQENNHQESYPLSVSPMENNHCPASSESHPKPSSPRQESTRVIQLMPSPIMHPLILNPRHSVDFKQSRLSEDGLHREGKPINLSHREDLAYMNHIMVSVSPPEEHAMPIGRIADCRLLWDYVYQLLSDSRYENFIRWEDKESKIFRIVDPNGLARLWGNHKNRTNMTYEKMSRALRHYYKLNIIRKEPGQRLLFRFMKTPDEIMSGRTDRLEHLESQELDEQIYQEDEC

Row | Sequence | binding signal (ERF) | binding signal (ETV3L) | binding signal (ETS2) | binding signal (SPDEF) | binding signal (ETV7) | binding signal (ELF5) | binding signal (ETV3) | binding signal (ETV6)
1 | GCGGAA | 1.19 fold enrichment (6-mer frequency, TF over GST control) | 1.29 fold enrichment (6-mer frequency, TF over GST control) | 1.42 fold enrichment (6-mer frequency, TF over GST control) | 1.22 fold enrichment (6-mer frequency, TF over GST control) | 1.26 fold enrichment (6-mer frequency, TF over GST control) | 1.67 fold enrichment (6-mer frequency, TF over GST control) | 1.55 fold enrichment (6-mer frequency, TF over GST control) | 1.58 fold enrichment (6-mer frequency, TF over GST control)
2 | AACTAT | 1.17 fold enrichment (6-mer frequency, TF over GST control) | 1.28 fold enrichment (6-mer frequency, TF over GST control) | 1.45 fold enrichment (6-mer frequency, TF over GST control) | 1.42 fold enrichment (6-mer frequency, TF over GST control) | 1.38 fold enrichment (6-mer frequency, TF over GST control) | 1.45 fold enrichment (6-mer frequency, TF over GST control) | 1.28 fold enrichment (6-mer frequency, TF over GST control) | 1.33 fold enrichment (6-mer frequency, TF over GST control)
3 | CATGGT | 1.24 fold enrichment (6-mer frequency, TF over GST control) | 1.27 fold enrichment (6-mer frequency, TF over GST control) | 1.25 fold enrichment (6-mer frequency, TF over GST control) | 1.13 fold enrichment (6-mer frequency, TF over GST control) | 1.16 fold enrichment (6-mer frequency, TF over GST control) | 1.16 fold enrichment (6-mer frequency, TF over GST control) | 1.25 fold enrichment (6-mer frequency, TF over GST control) | 1.2 fold enrichment (6-mer frequency, TF over GST control)
4 | GTATTC | 1.29 fold enrichment (6-mer frequency, TF over GST control) | 1.25 fold enrichment (6-mer frequency, TF over GST control) | 1.33 fold enrichment (6-mer frequency, TF over GST control) | 1.21 fold enrichment (6-mer frequency, TF over GST control) | 1.34 fold enrichment (6-mer frequency, TF over GST control) | 1.31 fold enrichment (6-mer frequency, TF over GST control) | 1.34 fold enrichment (6-mer frequency, TF over GST control) | 1.28 fold enrichment (6-mer frequency, TF over GST control)
5 | AACGAA | 1.12 fold enrichment (6-mer frequency, TF over GST control) | 1.16 fold enrichment (6-mer frequency, TF over GST control) | 1.18 fold enrichment (6-mer frequency, TF over GST control) | 1.1 fold enrichment (6-mer frequency, TF over GST control) | 1.25 fold enrichment (6-mer frequency, TF over GST control) | 1.09 fold enrichment (6-mer frequency, TF over GST control) | 1.11 fold enrichment (6-mer frequency, TF over GST control) | 1.17 fold enrichment (6-mer frequency, TF over GST control)
6 | CATCGA | 1.16 fold enrichment (6-mer frequency, TF over GST control) | 1.21 fold enrichment (6-mer frequency, TF over GST control) | 1.15 fold enrichment (6-mer frequency, TF over GST control) | 1.04 fold enrichment (6-mer frequency, TF over GST control) | 1.13 fold enrichment (6-mer frequency, TF over GST control) | 1.05 fold enrichment (6-mer frequency, TF over GST control) | 1.08 fold enrichment (6-mer frequency, TF over GST control) | 1.01 fold enrichment (6-mer frequency, TF over GST control)
7 | ACCCGA | 1.22 fold enrichment (6-mer frequency, TF over GST control) | 1.05 fold enrichment (6-mer frequency, TF over GST control) | 1.07 fold enrichment (6-mer frequency, TF over GST control) | 1.03 fold enrichment (6-mer frequency, TF over GST control) | 1.11 fold enrichment (6-mer frequency, TF over GST control) | 1.01 fold enrichment (6-mer frequency, TF over GST control) | 1.05 fold enrichment (6-mer frequency, TF over GST control) | 1.04 fold enrichment (6-mer frequency, TF over GST control)
